# NCOA3 inh: inhibits human SRC3 coactivator. 360,000 compounds, 0.17% hits. HEK293 GAL4-SRC3 luciferase reporter, luminescence. inhibition, % at 3.6 µM. Q9Y6Q9;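 active means inhibition above a per-campaign cutoff, the mean of all compounds plus 3 SD, cut at about 60% in these data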;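 further: 0% = DMSO-treated cells and 100% = gossypol-treated cells at 36 µM; higher means less SRC3-driven luciferase light from the GAL4 reporter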
# SRC2 inh: human SRC2 (NCOA2) inhibition. Q15596. HEK293 GAL4-SRC2 luciferase reporter, luminescence. inhibition, % at 9 µM. 370,000 compounds, 0.17% hits. AID 651957;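 active means inhibition above the mean inhibition of all tested compounds plus 3 SD, set per campaign, cut at about 52% in these data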;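 further: 0% = DMSO treated cells and 100% = cells given Gossypol at 36 µM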
# GalR3 antag: human GalR3 antagonism; AID 651719; inhibition, % at 3 µM; HEK293 GalR3-CNG cAMP membrane potential fluorescence; galR3 body fused to GalR1 C-terminus; 360,000 compounds, 0.44% hits;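 active means inhibition above the screen-wide average plus 3 SD, cut at about 13% in these data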;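 further: forskolin and galanin both at EC90 stimulate the cells; cAMP rise reported by CNG channel membrane potential dye signal; 0% = forskolin plus galanin with DMSO and 100% = forskolin alone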
# NCOA1 inh: human NCOA1 inhibition; Q15788; HEK293 GAL4-SRC1 luciferase reporter, luminescence; inhibition, % at 3.6 µM; 360,000 compounds, 0.12% hits;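 active means inhibition above the campaign mean plus 3 SD, with each screening campaign given its own cutoff, cut at about 60% in these data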;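 further: 0% = DMSO treated cells and 100% = gossypol at 36 µM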
# COUP-TFII inh: inhibitors of human COUP-TFII (NR2F2); 370,000 compounds, 0.7% hits; P24468; AID 686940; inhibition, % at 8.6 µM; HEK293T NGFI-A luciferase reporter, luminescence;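 active means inhibition above a per-plate cutoff, mean inhibition of test wells between control levels plus 3 SD, cut at about 38% in these data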;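 further: cells cotransfected with COUP-TFII expression vector driving the NGFI-A reporter; 0% = median of COUP-TF2 test wells and 100% = reporter-only cells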
# LRH-1 inv ag: NR5A2 inverse agonism in reporter assay | O00482 | HEK293T StAR-luciferase reporter, LRH-1 transfected, 24 h | inhibition, % at 3.6 µM | 360,000 compounds, 0.13% hits | AID 602396;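 active means inhibition above the mean inhibition of all tested compounds plus 3 SD, cut at about 73% in these data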;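 further: 0% = DMSO wells and 100% = reporter-only cells lacking LRH-1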
# * marks the source's active call; other numbers are inactive results; . = not tested or not shown. This is a sample that favours compounds with a hit; in the whole collection about 1.1% have one here.
SMILES,NCOA3 inh,SRC2 inh,GalR3 antag,NCOA1 inh,COUP-TFII inh,LRH-1 inv ag
O=C1CCC[C@H]2C[C@H](NCc3ccc(Cl)cc3)CC[C@]23CCCN13,.,.,.,.,14,.
COC(=O)[C@]12C[C@H](CC(=O)NCCC(C)C)C(=O)N(CCC3=CCCCC3)C1=C[C@H](C(C)C)O[C@@H]2C1CC1,.,-11,.,.,2,.
Cc1ccc(-c2nc(NC(=O)c3nn(C)cc3[N+](=O)[O-])sc2C)cc1,4,52*,-3,-18,30,44
COc1ccc(-n2c(SCc3nc4ccccc4[nH]3)nc3ccccc3c2=O)cc1,.,14,.,.,14,.
CC(C)(C)NC(=O)C(c1cccnc1)N(C(=O)c1cnc[nH]1)c1ccc(C(C)(C)C)cc1 (stereo not drawn),.,.,.,.,17,.
C=C1C(=O)c2sccc2C(c2ccc(OC)c(OC)c2)C1COC(C)=O (stereo not drawn),47,84*,28*,59,89*,71
CCN(CC)c1ccc2nc3ccccc3[n+](CC)c2c1,68*,.,.,63*,.,76*
CCCC/C(C)=N/NC(=O)CN(c1ccc(Br)cc1)S(=O)(=O)c1ccccc1,7,4,-11,-40,8,6
NCC(=O)Nc1ccc(Cl)cc1C(=O)c1ccc[nH]1,51,56*,-12,53,-3,59
COc1cc(-c2nnc(-c3cc(-c4ccccc4)nc4ccccc34)o2)cc(OC)c1OC,2,94*,3,-9,-5,9
CCCCCCCCN1CCS(=O)(=O)N(Cc2ccc(C)cc2)C(C(=O)OC)C1 (stereo not drawn),.,12,.,.,20,.
CC1(C)CC(=O)C2=C(C1)N=C1c3ccccc3C(=O)C1C2c1ccc(Cl)cc1 (stereo not drawn),7,-15,2,-2,4,22
CCCCC(=O)NC(c1ccccc1)c1ccc2cccnc2c1O (stereo not drawn),66*,-11,-12,40,-5,89*
COC(=O)[C@H](C(C)C)N1CCc2nnn(Cc3ccc(C)cc3)c2-c2cc(F)ccc2S1(=O)=O,.,6,.,.,-1,.
O=C(O)C1CCCN1c1nc(-c2ccc(Cl)c(Cl)c2)cc(C(F)(F)F)n1 (stereo not drawn),72*,-16,-3,53,26,92*
CCOc1ccccc1/C=N/NC(=O)c1c(C)nc2ccc(Br)cn12,-17,-1,-5,6,5,8
CC(C)CNC(=O)OCc1cn(Cc2ccccc2Cl)nn1,.,2,.,.,3,.
O=C(NCCCn1ccnc1)C(=O)NCC(c1ccco1)N1CCN(c2ccc(F)cc2)CC1 (stereo not drawn),6,2,13*,-16,4,0
NNC(=O)COc1ccc(-c2nccc(-c3ccc(F)cc3)n2)cc1,-3,53*,-14,-32,15,13
CCOC(=O)C1=C(C)NC2=C(C(=O)c3ccccc32)C1c1cccc2ccccc12 (stereo not drawn),-10,10,-3,-3,9,-4
COc1ccc(-c2cn[nH]c2-c2ccc(OC)cc2O)cc1,40,52*,-11,34,16,11
Cc1ccc(OCCN2CCN(C(=O)CCC(=O)Nc3nnc(C)s3)CC2)cc1,-1,8,-5,0,-4,0
COc1cccc(/C=C/C(=O)OCC(=O)N2CCCC2)c1OC,86*,4,-6,-22,-39,-16
Cc1ccccc1CS(=O)(=O)Cc1ccc(C(=O)Nc2c(C)cccc2C)o1,.,-18,.,.,16,.
CC(C)OC(=O)c1ccc(NCc2cc(O)ccc2O)cc1,-13,60*,0,-65,22,-18
COc1cccc(OC)c1NC(=O)OC1CCC12CCC(c1ccccc1)CC2 (stereo not drawn),.,.,.,.,-5,.
Nc1nc(Cl)c(N)c(NCC2(CO)CC(CCc3ccccc3)C2)n1 (stereo not drawn),14,29,-4,5,58*,7

# Compound activity as filed in PubChem BioAssay.
